# Experimental data published in PubChem BioAssay (NCATS).
# Records with an inconclusive call do not appear. Where a call stands in place of a potency, no number is given. Calls of active or inactive are those of the source. Unless noted, the call rests on the fitted dose curve; in most records, active means well fitted curve in the direction sought with a large enough effect; inconclusive means small, poorly fitted or top-dose-only effect, or another doubt; inactive means no such curve, though single readings can be large; an effect the other way counts as inactive or inconclusive.
# Assays:
# [1] = target: Arylsulfatase A (Homo sapiens) (UniProt P15289); assay: qHTS screen for enhancers of Arylsulfatase A (ASA1): LOPAC Validation Assay (AID 720538)
# Chain of Arylsulfatase A (Homo sapiens) (P15289 whole entry, looked up): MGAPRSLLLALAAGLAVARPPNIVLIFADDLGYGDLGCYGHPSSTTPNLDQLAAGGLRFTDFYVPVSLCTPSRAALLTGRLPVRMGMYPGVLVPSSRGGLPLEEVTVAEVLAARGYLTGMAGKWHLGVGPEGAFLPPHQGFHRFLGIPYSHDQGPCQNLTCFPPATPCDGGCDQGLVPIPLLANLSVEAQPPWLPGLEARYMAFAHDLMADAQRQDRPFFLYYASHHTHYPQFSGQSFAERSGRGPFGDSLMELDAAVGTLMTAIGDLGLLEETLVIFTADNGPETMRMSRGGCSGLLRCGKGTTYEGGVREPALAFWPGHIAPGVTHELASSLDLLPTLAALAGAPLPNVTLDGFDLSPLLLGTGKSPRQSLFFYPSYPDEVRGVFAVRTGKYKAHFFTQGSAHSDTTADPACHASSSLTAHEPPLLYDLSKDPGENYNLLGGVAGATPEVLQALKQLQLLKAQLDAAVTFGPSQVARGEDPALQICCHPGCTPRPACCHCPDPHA
# In short: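 Cell-based enhancement test: residual ASA activity in SV40-transformed I179S patient fibroblasts is measured by pNCS turnover (0.5mM final, 14h, room temperature) following 48h compound incubation; higher fluorescence indicates activation.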
# [2] = qHTS for Activators of Parkin Expression: LOPAC Validation Assay (NLuc Reporter) (AID 720572)
# In short: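 NLuc signal, read 10 min after reagent and following a prior FLuc read, is normalized to DMSO (0) and positive controls (100%). Cells: neuronal Parkin-promoter coincidence reporter line; compounds tested 7-point, 24 h, 37 C, 5% CO2.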
# [3] = qHTS for Activators of Parkin Expression: LOPAC Validation Assay (FLuc Reporter) (AID 720573)
# In short: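 Readout is FLuc luminescence from neuronal reporter cells (Parkin promoter, FLuc plus NLuc) after 24 h compound exposure in dose response. Values normalized to neutral DMSO and positive-control compounds.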
# [4] = qHTS for compounds that reverse cellular toxicity of Amyloid beta (A-beta) peptide in yeast: LOPAC Validation Assay (AID 720559)
# In short: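 Here, A-beta-toxic yeast grow with test compounds at 30 C for 48 hr before optical density at 600 nm is recorded; data are normalized against DMSO and the FeCl3-clioquinol control.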
# [5] = target: Tyrosine-protein kinase Yes (Homo sapiens) (UniProt P07947); assay: qHTS for small molecule inhibitors of Yes1 kinase: Primary Screen (AID 686947); further: nearly all actives have a fitted effect of over 60% in size
# Chain of Tyrosine-protein kinase Yes (Homo sapiens) (P07947 whole entry, looked up): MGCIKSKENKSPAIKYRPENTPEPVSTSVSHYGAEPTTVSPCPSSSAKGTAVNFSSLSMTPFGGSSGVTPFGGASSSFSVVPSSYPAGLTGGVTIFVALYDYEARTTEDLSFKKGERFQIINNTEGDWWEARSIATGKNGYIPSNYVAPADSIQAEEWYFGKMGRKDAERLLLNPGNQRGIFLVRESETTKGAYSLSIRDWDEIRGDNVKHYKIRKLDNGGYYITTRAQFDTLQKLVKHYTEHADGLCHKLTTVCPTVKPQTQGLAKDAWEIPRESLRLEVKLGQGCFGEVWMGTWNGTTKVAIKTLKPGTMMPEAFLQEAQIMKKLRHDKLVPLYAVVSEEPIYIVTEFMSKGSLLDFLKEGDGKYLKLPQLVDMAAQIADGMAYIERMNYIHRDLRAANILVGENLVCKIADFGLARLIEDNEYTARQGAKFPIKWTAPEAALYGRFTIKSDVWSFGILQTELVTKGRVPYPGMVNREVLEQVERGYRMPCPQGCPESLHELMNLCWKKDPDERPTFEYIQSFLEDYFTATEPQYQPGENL
# Description: The Src family of non-receptor protein tyrosine kinases contains nine members, including Yes1, Src, Fyn, Lyn, and […]. These kinases have important roles in a variety of cellular functions, such as cell proliferation, survival, and differentiation. Src, the most well characterized member of this family, has been previously identified as a proto-oncogene. […] In melanoma, it has been shown that Yes1, and not other family members, such as Src, is functionally involved in the malignant phenotype. Additionally, a recent study examining the downregulation of Yes1 by shRNA found significant effects on cell survival/growth for basal-like and Her2-positive breast cancers. Despite the potential for Yes1 to be a target for the above-described cancers, there are very few reports on the identification of potent and selective inhibitors of Yes1 kinase. Antagonists of Yes1 would further elucidate Yes1 biology and help to confirm whether Yes1 is a viable target for therapeutic intervention in a variety of cancers.
# A compound that inhibits Yes1 could be important for the treatment of various cancers in which Yes1 is highly expressed and can also be used as a tool compound to help further elucidate Yes1 biology. To that end, we have developed a sensitive HTS biochemical assay for Yes1 activity. This assay was screened against several small compound libraries to look for modulators of activity. Inhibition is the desired output for this assay.
# NIH Molecular Libraries Probe Production Centers Network [MLPCN]
# NIH Chemical Genomics Center [NCGC]
# Two micoliter of Yes1 enzyme (columns 1-2, 5-48; Millipore, Billerica, MA) are dispensed into Greiner, white solid-bottom 1536-well assay plates; columns 3 and 4 receive buffer without Yes1 as a control for maximum inhibition. Compounds (23 nL) are then transferred via Kalypsys pin tool equipped with 1536-pin array (10 nL slotted pins, V&P Scientific, San Diego, CA). […] Following addition of compound and a 20 minute incubation, 1 uL of substrate (ATP and poly-E4Y from Sigma-Aldrich, St. Louis, MO) is added, and the biochemical reaction is allowed to progress for 60 minutes at room temperature. The production of ADP is then quantified by the ADP-Glo Kit (Promega, Madison, WI). First, 2 uL of the first kit reagent is added, and the reaction is incubated for 45 minutes; then, 4 uL of the second kit reagent are added and the reaction is incubated for 30 minutes at which time the luminescence is read on a Viewlux plate reader (Perkin-Elmer, Waltham, MA). The final concentration of reagents in the reaction are 4 nM Yes1, 0.1 mM ATP, 100 uM EGTA, 10 mM MgCl2, 0.3 mg/mL poly(E4Y), 50 mM Tris pH 7.5, 1 mM DTT, 150 mM NaCl, 0.01% Brij-35, and 5% glycerol. […]
# [6] = qHTS for small molecule inhibitors of Yes1 kinase: Counter Assay (AID 686950);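 further: no kinase present so only ADP-Glo detection of a fixed ADP amount is tested; luminescence from ADP-Glo reporting ADP in a fixed ATP and ADP mixture; series mostly up to about 77 µM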
# In short: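 No kinase present; 0.08 mM ATP + 0.02 mM ADP in 50 mM Tris pH 7.5, 10 mM MgCl2, 150 mM NaCl, 1 mM DTT; 20 min compound preincubation, 60 min RT, ADP-Glo luminescence, normalized to ATP/ADP (max) and ATP-only (min).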
# [7] = qHTS for Inhibitors of Ubiquitin-specific Protease USP2a Using CHOP2 as the Reporter: Cytotox Assay (AID 652170);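 further: HCT116 human colon cancer cells at 600 per well; series mostly up to about 46 µM; nearly all actives have a fitted effect of over 70% in size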
# Description: Homeostasis of cellular proteins is maintained through a combination of synthesis and degradation. The pathway that accounts for the majority of protein degradation is the ubiquitin-proteasomal pathway. Ubiquitin (Ub) is highly conserved in all cells and the generation of a multi-Ub chain typically targets proteins for degradation by the proteasome. However, ubiquitination is highly reversible and dynamic. Deubiquitination, the reverse process, is catalyzed through the action of enzymes referred to as isopeptidases or deubiquitinating enzymes (DUBs). This group of enzymes is collectively responsible for maintaining adequate pools of free ubiquitin and regulating the ubiquitination status of cellular proteins. The class of DUBs referred to as the ubiquitin-specific proteases (USP) family functions endoproteolytically to cleave Ub chains from a wide range of protein substrates. […] This assays monitors cell proliferation by quantitating the amount of ATP present by luciferase, which in the presence of ATP converts pro-luciferin into the luminescent luciferin product. A compound that inhibits cell proliferation would result in a decrease in luminescence. […]
# 5 uL of HCT116 (600 cells/well) were plated into a 1536 well plate and then incubated for 6 hr at 37 deg C, 5% CO2. […] Then, 3 uL of Cell Titer Glo is added, the plate is left at RT for 10 min, before luminescence is detected using the ViewLux.
# [8] = target: Ubiquitin carboxyl-terminal hydrolase 2 (Homo sapiens) (UniProt O75604); assay: qHTS for Inhibitors of Ubiquitin-specific Protease USP2a Using CHOP2 as the Reporter: K484 Substrate (AID 652173);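 further: cleavage of internally quenched K48 di-ubiquitin substrate measured as rising fluorescence over time; nearly all actives have a fitted effect of over 70% in size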
# Chain of Ubiquitin carboxyl-terminal hydrolase 2 (Homo sapiens) (O75604 whole entry, looked up): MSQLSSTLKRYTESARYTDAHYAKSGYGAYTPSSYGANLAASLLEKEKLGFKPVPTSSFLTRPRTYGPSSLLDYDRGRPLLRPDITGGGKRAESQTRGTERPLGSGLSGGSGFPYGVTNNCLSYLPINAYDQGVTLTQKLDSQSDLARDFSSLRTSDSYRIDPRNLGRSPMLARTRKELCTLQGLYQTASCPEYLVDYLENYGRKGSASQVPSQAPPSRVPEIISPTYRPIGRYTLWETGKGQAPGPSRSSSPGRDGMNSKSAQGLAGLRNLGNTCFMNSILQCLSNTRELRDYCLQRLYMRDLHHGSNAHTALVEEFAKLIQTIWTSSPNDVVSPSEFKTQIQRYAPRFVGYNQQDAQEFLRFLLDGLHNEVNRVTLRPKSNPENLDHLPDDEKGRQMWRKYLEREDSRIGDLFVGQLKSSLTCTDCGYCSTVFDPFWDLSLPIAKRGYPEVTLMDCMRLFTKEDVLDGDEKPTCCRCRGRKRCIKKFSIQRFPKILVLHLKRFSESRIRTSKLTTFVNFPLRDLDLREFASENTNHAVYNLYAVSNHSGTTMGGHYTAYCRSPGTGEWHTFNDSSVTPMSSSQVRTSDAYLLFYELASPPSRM
# In short: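 Kinetic fluorescence (Ex 525/Em 598) tracked cleavage of an internally quenched K48 di-ubiquitin substrate, added as a 100 nM solution. The enzyme was added as a 5 nM USP2 solution before compound pinning, with no-enzyme controls. Buffer: Tris pH 8, beta-mercaptoethanol, CHAPS.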
# [9] = qHTS assay for small molecule agonists of the antioxidant response element (ARE) signaling pathway measured by Nrf2-dependant transcriptional activity (AID 720636; active means well fitted curve in the direction sought with a large enough effect in the repeat runs; an effect the other way counts as inactive or inconclusive;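 further: HepG2 cells with an ARE-driven luciferase reporter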)
# In short: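 In HepG2 cells engineered with an Nrf2-responsive luciferase gene, ARE induction was quantified as luminescence after 16 hr compound treatment at 37 C.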
# [10] = qHTS assay for small molecule antagonists of the retinoid-related orphan receptor gamma (ROR-gamma) signaling pathway - cell viability counter screen (AID 720652; active means well fitted curve in the direction sought with a large enough effect in the repeat runs; an effect the other way counts as inactive or inconclusive;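 further: CHO reporter cells with doxycycline-induced ROR-gamma expression; series mostly up to about 92 µM; compound exposure lasted 16 hr before ATP read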)
# In short: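 CHO RORE-LUC/TET-ROR line, 1,000 cells/well, 37 C 5% CO2 5 hr; cpd or DMSO + doxycycline induction, 16 hr. CellTiter-Glo, 30 min RT, luminescence = ATP content.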
structure (smiles),measurement,setting,value
CC(C)(C)[C@]1(O)CCN2C[C@H]3c4ccccc4CCc4cccc(c43)[C@@H]2C1,Potency,[1],inactive
same,Potency,[2],inactive
same,outcome,[3],inactive
CC(C(O)c1ccc(O)cc1)N1CCC(Cc2ccccc2)CC1 (stereo unspecified),Potency,[1],inactive
same,Potency,[2],inactive
same,outcome,[3],inactive
C=Cc1c(C)c2cc3[nH]c(cc4nc(cc5nc(cc1[nH]2)C(C)=C5CCC(=O)O)C(CCC(=O)O)=C4C)c(C)c3C=C,Potency,[1],inactive
same,outcome,[4],inactive
same,Potency,[2],inactive
same,outcome,[3],inactive
NC(N)=NCCC[C@H](N)C(=O)O,Potency,[1],inactive
same,Potency,[2],inactive
same,outcome,[3],inactive
O=C1Nc2ccc(Cl)cc2[C@@](C#CC2CC2)(C(F)(F)F)O1,outcome,[5],inactive
same,outcome,[6],inactive
Nc1ccc(S(=O)(=O)Nc2nccs2)cc1,outcome,[7],inactive
same,outcome,[8],inactive
same,outcome,[9],inactive
same,Potency,[10],inactive
CN(C)CCCN1c2ccccc2CCc2ccccc21,Potency,[1],inactive
same,Potency,[2],inactive
same,outcome,[3],inactive
same,outcome,[9],inactive
CCN(CC)CCNC(=O)c1cc(Cl)c(N)cc1OC,Potency,[1],inactive
same,Potency,[2],inactive
same,outcome,[3],inactive
CC1=C(/C=C/C(C)=C/C=C/C(C)=C/C(=O)O)C(C)(C)CCC1,Potency,[1],inactive
same,Potency,[2],inactive
CC1=C(CC(=O)O)c2cc(F)ccc2/C1=C\c1ccc(S(C)=O)cc1 (stereo unspecified),Potency,[1],inactive
same,Potency,[2],inactive
same,outcome,[3],inactive
CC[C@H]1CN2CCc3cc(OC)c(OC)cc3[C@@H]2C[C@@H]1C[C@H]1NCCc2cc(OC)c(OC)cc21,Potency,[1],inactive
same,Potency,[2],inactive
CC(=O)OCC(=O)[C@@]1(O)CC[C@H]2[C@@H]3CCC4=CC(=O)CC[C@]4(C)[C@H]3C(=O)C[C@@]21C,Potency,[1],inactive
same,Potency,[2],inactive
same,outcome,[3],inactive
Nc1cc(=O)[nH]c(N)n1,Potency,[1],inactive
same,outcome,[4],inactive
same,Potency,[2],inactive
same,outcome,[3],inactive
CC(C)C(=O)c1c(C(C)C)nn2ccccc12,Potency,[1],inactive
same,Potency,[2],inactive
same,outcome,[3],inactive
CC(=O)O[C@@]12CO[C@@H]1C[C@H](O)[C@@]1(C)C(=O)[C@H](O)C3=C(C)[C@@H](OC(=O)[C@H](O)[C@@H](NC(=O)OC(C)(C)C)c4ccccc4)C[C@@](O)([C@@H](OC(=O)c4ccccc4)[C@H]21)C3(C)C,outcome,[5],inactive
same,outcome,[6],inactive
CC1=C(CC(=O)O)c2cc(F)ccc2/C1=C\c1ccc(S(C)(=O)=O)cc1,Potency,[1],inactive
same,Potency,[2],inactive
same,outcome,[3],inactive
CCCCCCCCCCCCCCCC(=O)NCCO,Potency,[1],inactive
same,Potency,[2],inactive
same,outcome,[3],inactive
C[C@]12C[C@H](O)[C@H]3[C@@H](CCC4=CC(=O)CC[C@@]43C)[C@@H]1CC[C@@H]2C(=O)CO,Potency,[1],inactive
same,Potency,[2],inactive
same,outcome,[3],inactive
same,outcome,[9],inactive
same,Potency,[10],inactive
CC(CN(C)C)CN1c2ccccc2CCc2ccccc21 (stereo unspecified),Potency,[1],inactive
same,Potency,[2],inactive
same,outcome,[3],inactive
NC(=O)c1ncn([C@@H]2O[C@H](CO)[C@@H](O)[C@H]2O)c1N,outcome,[5],inactive
same,outcome,[6],inactive
CC(CN1c2ccccc2Sc2ccccc21)N(C)C (stereo unspecified),Potency,[1],inactive
same,Potency,[2],inactive
same,outcome,[3],inactive
same,outcome,[9],inactive
CNCCCC1c2ccccc2C=Cc2ccccc21,Potency,[1],inactive
same,Potency,[2],inactive
same,outcome,[3],inactive
CCN(CC)CCNC(=O)c1c(C)[nH]c(/C=C2\C(=O)Nc3ccc(F)cc32)c1C,outcome,[6],inactive
OCc1cc(C(O)CNCCCCCCOCCCCc2ccccc2)ccc1O (stereo unspecified),Potency,[1],inactive
same,Potency,[2],inactive
same,outcome,[3],inactive
Cc1cc(N)c2ccccc2[n+]1CCCCCCCCCC[n+]1c(C)cc(N)c2ccccc21,Potency,[1],inactive
same,Potency,[2],inactive
same,outcome,[3],inactive
CSc1ccc2c(c1)C(N1CCN(C)CC1)Cc1ccccc1S2 (stereo unspecified),Potency,[1],inactive
same,Potency,[2],inactive
same,outcome,[3],inactive
CCCn1cnc2c1c(=O)n(CCCCC(C)=O)c(=O)n2C,Potency,[1],inactive
same,Potency,[2],inactive
same,outcome,[3],inactive
Oc1cn2c(n1)Nc1ccc(Cl)c(Cl)c1C2,outcome,[5],inactive
same,outcome,[6],inactive
CC(C)NC[C@H](O)c1ccc(O)c(O)c1,Potency,[1],inactive
same,outcome,[4],inactive
same,Potency,[2],inactive
same,outcome,[3],inactive
CCN(CC)CCCC(C)Nc1c2ccc(Cl)cc2nc2ccc(OC)cc12 (stereo unspecified),Potency,[1],inactive
same,Potency,[2],inactive
same,outcome,[3],inactive
C[C@](N)(Cc1ccc(O)cc1)C(=O)O,Potency,[1],inactive
